This is a sample that favours compounds with a hit; in the whole collection about 2.4% have one here.
D2 PAM-1: D2 dopamine receptor (human) potentiation | 0.34% of 340,000 active | HEK293 T-REx D2, calcium flux, EC20 dopamine potentiation | P14416 | potentiation, % at 10 µM | AID 485347;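 active means potentiation over 3 SD above the plate norm, cut at about 30% in these data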; further: 0% is about no effect
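Calcium flux readout, no-wash dye, 1 read/s. Inducible HEK293 Trex D2 line, overnight 30 C. Compound alone 180 s (agonist flags), then EC20 dopamine, another 180 s to score potentiation.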
D2 ag-1: human D2 receptor agonism in beta-arrestin assay. P14416. activation, % (concentration not given with the values). DiscoveRx PathHunter D2 beta-arrestin, luminescence, 90 min; 100% = 57 uM dopamine signal. 0.084% of 360,000 active; in the data active means activation above about 40%; inconclusive means between about 15% and that limit
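Agonist mode: compounds alone added to overnight-plated D2 PathHunter cells for 90 min at 37 C, with 57 uM final dopamine (EC100) defining full response. Beta-arrestin recruitment detected by chemiluminescent reagent, read after 1 h at ambient temperature.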
D2 PAM-2: positive allosteric modulators of human D2 dopamine receptor. P14416. DiscoveRx D2 beta-arrestin cells, luminescence, 90 min; 100% = 57 uM dopamine signal. potentiation, % (test concentration not listed). 0.23% of 360,000 active. AID 624464; in the data active means potentiation above about 50%; inconclusive means mostly about 30% to 49%
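PathHunter D2 cells, attached overnight at 37 deg C, received compound in DMSO plus dopamine at EC20 (50 nM final) for 90 min at 37 deg C. Beta-arrestin recruitment was read as luminescence after 1 h with detection reagent at ambient temperature.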
D2 ag-2: activates the human D2 dopamine receptor | 0.53% of 340,000 active | AID 485358 | P14416 | HEK293 T-REx D2 cells, calcium flux agonist mode | activation, % at 2 µM;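 active means activation over 3 SD above normal in the single-dose calcium agonist read, cut at about 30% in these data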; further: 0% is about no effect
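Agonism scored from kinetic calcium signal (1 read/sec, 180 s) following compound pin transfer, after a 10 s baseline. Cells: HEK293 Trex line expressing inducible D2 receptor coupled to calcium, dye-loaded after overnight culture at 30 C.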
D2 antag: antagonizes the human D2 dopamine receptor. HEK293 TREx D2 cells, calcium flux, dopamine EC80. inhibition, % at 10 µM. AID 485344. 2% of 340,000 active; in the data active means inhibition above about 30%; inactive means below that, where a call was filed; further: 0% is about no effect
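Dopamine at EC80 is the agonist stimulus; test compounds precede it by 180 s. Calcium flux read kinetically in a force-coupled, inducible HEK293 T-REx D2 cell line.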
D3 arrestin ag: activates human D3 dopamine receptor beta-arrestin recruitment. shares compounds with D2 ag-2. DiscoveRx D3 beta-arrestin cells, luminescence, 90 min. Potency, µM (highest dose often 76.9 µM), for the others: top-dose activation, hits mostly activators. 4% of 2,300 active. AID 720506;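 further: potency means the concentration at half of the fitted maximal effect; 100% = dopamine control response; nearly all actives have a fitted effect of over 70% in size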
Target sequence (P35462 whole entry, looked up): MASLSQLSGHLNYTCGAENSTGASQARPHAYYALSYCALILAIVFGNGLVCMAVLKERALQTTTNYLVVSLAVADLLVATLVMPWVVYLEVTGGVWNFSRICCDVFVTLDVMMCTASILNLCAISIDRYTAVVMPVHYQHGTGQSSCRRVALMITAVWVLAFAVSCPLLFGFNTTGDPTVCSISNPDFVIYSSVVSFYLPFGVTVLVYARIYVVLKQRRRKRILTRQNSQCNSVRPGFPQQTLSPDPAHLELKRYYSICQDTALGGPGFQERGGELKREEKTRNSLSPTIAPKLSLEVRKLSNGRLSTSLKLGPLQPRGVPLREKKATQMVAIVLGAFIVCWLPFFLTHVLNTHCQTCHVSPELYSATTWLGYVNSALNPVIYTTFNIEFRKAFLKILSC
D2 ag-3: D2 receptor agonism, beta-arrestin counterscreen | shares compounds with D2 ag-2 | DiscoveRx PathHunter D2 beta-arrestin, luminescence, 90 min; response scale: percent relative to full dopamine signal | Potency, µM (titrated, usually from 76.9 µM), for inactives: at the highest dose activation, most hits filed as activators | 5.9% of 2,300 active | AID 720507; further: potency means the concentration at half of the fitted maximal effect; % of control where 0% means no effect; nearly all actives have a fitted effect of over 70% in size
* hit, by the source's call; u = inconclusive; x = no result given. Unless noted, the call rests on the fitted dose curve; in most records, active means well fitted activation curve with a large enough effect; inconclusive means small, poorly fitted or top-dose-only effect; inactive means flat fitted curve, though single readings scatter.

SMILES	D2 PAM-1	D2 ag-1	D2 PAM-2	D2 ag-2	D2 antag	D3 arrestin ag	D2 ag-3
Fc1ccccc1CN1CCC(Cc2ccccc2)CC1	-1.9	-3.8	-9.4	-1.7	3.5	x	x
Cc1nn(C)c2c1c(-c1ccccc1)cc(=O)n2CC(=O)NC(C)C	-3.8	x	x	0.0	x	x	x
O[C@@H]1CN(Cc2ccc(-n3cccn3)cc2)CC[C@H]1N1CCN(c2ccccc2F)CC1	-23.5	7.6	-1.4	65.0*	38.5*	16.7%	u
CC(C)(C)OC(=O)N1CCC(CNC(=O)c2ccc(F)cc2)CC1	-20.5	2.7	-4.2	32.2*	4.5	-5.8%	1.3%
Cc1nn(-c2ccccc2)c(Cl)c1C(=O)NNC(=O)c1ccncc1	4.2	-1.5	9.4	0.2	7.3	-7.9%	-4.1%
COc1cccc(NC(=O)c2sc(-n3nc(C)c(Cc4ccccc4Cl)c3C)nc2C)c1	-36.4	x	x	x	x	x	x
CC(C)(C)C(=O)Nc1ccc(F)cc1[N+](=O)[O-]	-1.6	-3.0	-12.7	32.3*	7.1	u	0.7%
COCCn1c(SCC(=O)c2ccc(C)cc2)nc2cc(C(=O)NC3CCCC3)ccc2c1=O	-3.4	x	x	x	x	x	x
O=C1CC(N2CCN(Cc3ccc4c(c3)OCO4)CC2)C(=O)N1Cc1ccc(N2CCCC2=O)cc1 (stereo not drawn)	-16.0	-3.5	-16.8	54.0*	21.1	-8.6%	12.4%
Cc1ccc(/C=C2/NC(=O)N(Cc3ccccc3F)C2=O)s1	-3.8	-0.7	-4.0	6.9	20.7	-4.4%	-0.4%
Cc1cc(=O)oc2cc(OCC(O)CN3CCc4ccccc4C3)ccc12 (stereo not drawn)	x	3.1	-32.4	x	x	-4.2%	5.4%
Cc1cc(C(=O)OCC(=O)NNC(=O)c2cccs2)ccc1[N+](=O)[O-]	11.5	1.9	-1.6	0.5	-11.7	x	x
CC(=O)N1C(O)CC(C)N1c1ccccc1 (stereo not drawn)	-3.4	1.8	8.1	0.2	0.3	2.3%	-2.8%
O=c1cc(CN2CCN(c3ccc(O)cc3)CC2)nc2scc(-c3ccccc3)n12	-7.1	10.4	-1.2	27.7	8.0	35.5µM*	18.4%
COc1ccc(-c2cc3ccccc3n2CC(O)CNCCO)cc1 (stereo not drawn)	x	-2.2	-17.2	x	x	x	x
CCN(CC)S(=O)(=O)c1cccc(NC(=O)COC(=O)c2ccc(Br)o2)c1	21.2	0.7	-12.6	-0.3	2.9	x	x
CCC1CCc2c(sc(NC(=O)C3CC=CCC3C(=O)O)c2C#N)C1 (stereo not drawn)	-19.2	u	8.2	62.5*	29.0	15.8µM*	u
Cc1cc(NC(=O)NC(=O)c2cccc(OC(F)(F)C(F)F)c2)n[nH]1	-4.6	-4.9	-6.8	1.5	-1.8	x	x
Cc1ccc(C2=NC(c3ccc(F)cc3)=Nc3ccc(C)cc3N2)cc1	2.5	x	x	2.1	x	x	x
OC(COc1ccc(CNCc2cccnc2)cc1)CN1CCc2ccccc2C1 (stereo not drawn)	-20.6	1.0	-7.9	54.3*	48.8*	3.8%	7.4%
CN(Cc1ccc(Cl)cc1)C(=O)c1ccccc1SCC(=O)N1CCCC1	-1.0	-9.9	-26.0	x	x	-1.8%	-2.0%
CCN1CCN(C2CC(=O)NC2=O)CC1 (stereo not drawn)	1.6	x	x	-0.6	-4.8	x	x
O=C(NCc1ccccc1Cl)C1CCCN(C(=O)c2cnn(-c3ccccc3)c2-n2cccc2)C1 (stereo not drawn)	0.1	x	x	0.6	x	x	x
Cc1ccc(S(=O)(=O)NCC(c2ccc3c(c2)OCO3)N2CCN(c3ccccc3)CC2)cc1 (stereo not drawn)	-26.9	u	8.8	63.7*	67.4*	19.8%	u
O=C(NCC(c1ccco1)N1CCN(c2ccccc2)CC1)C(=O)NC1CCCC1 (stereo not drawn)	-7.5	7.0	-2.8	2.2	-3.7	24.3%	10.7%
SMILES	D2 PAM-1	D2 ag-1	D2 PAM-2	D2 ag-2	D2 antag	D3 arrestin ag	D2 ag-3
O=c1c(CN2CCN(c3ccccn3)CC2)coc2ccccc12	-17.2	u	18.9	87.5*	79.2*	10.7%	u
N#Cc1c(N)c2ccccn2c1C(=O)c1ccc(Br)cc1	-3.0	-5.2	-3.9	-1.0	-5.1	x	x
O=C(c1ccc2c3c(cccc13)CC2)C1CCCN(C(=O)c2ccc[n+]([O-])c2)C1 (stereo not drawn)	0.0	2.5	-4.8	0.0	21.9	-7.0%	-3.1%
COc1cccc(C2=CC(=O)C[C@H](c3ccc(F)cc3)C2)c1	12.3	-2.8	-8.8	-1.4	3.4	-10.4%	-2.6%
Cc1c(Cl)cccc1NC(=S)NC(=O)c1cncc(Br)c1	x	-5.1	-14.5	x	x	x	x
CC(C)C1C(=O)N(Cc2cn(Cc3ccco3)nn2)CCS(=O)(=O)N1Cc1ccc(-c2ccc(F)cc2)cc1 (stereo not drawn)	x	1.7	x	x	x	x	x
CC1=C(C(=O)Nc2ccccc2C)C(c2ccccn2)n2nc(SCc3ccccc3F)nc2N1 (stereo not drawn)	27.5	x	x	-0.1	x	x	x
Cc1[nH]c2ccccc2c1CN1CCN(c2ccccn2)CC1	-22.1	3.1	-16.8	51.0*	55.8*	-11.8%	5.7%
Cc1cc(C)c(C#N)c(SCc2cn3ccccc3n2)n1	3.7	0.7	-11.4	-0.3	-8.9	x	x
COc1cc(CC(=O)Nc2ccc3nc(C)sc3c2)cc(OC)c1OC	1.0	-1.5	-5.3	55.9*	-10.6	2.3%	0.6%
Cc1ccc(CNC(=O)c2cccc3c2C(=O)c2ccc(N4CCOCC4)cc2S3(=O)=O)cc1	1.9	-7.9	2.8	1.9	-3.9	-1.9%	-2.2%
O=C(NCCCN1CCN(c2cccc(Cl)c2)CC1)c1ccc2nc(Cc3ccccc3)oc2c1	-22.9	x	x	x	x	x	x
CCCCCCc1cc2cc(-c3nnc(-c4cc(OC)c(OC)c(OC)c4)o3)c(=O)oc2cc1O	7.2	0.1	-9.7	0.3	0.4	x	x
COc1ccc(-c2c(-c3cc(OC)cc(OC)c3)n(C)c3ccc(-c4ccc5[nH]ccc5c4)cc23)cc1	14.1	-3.0	-6.9	x	x	3.5%	3.9%
Cc1cc(C)c(NC(=O)Cn2nnc(-c3ccccc3)n2)c(C)c1	2.2	x	x	-0.1	x	x	x

Compound activity deposited in PubChem BioAssay by National Center for Advancing Translational Sciences (NCATS).
